Compound activity (PubChem BioAssay)
This is one part of a sample in which hits are shown more often than they occur.
Algae TAG accum – algal TAG accumulation induction | Chlamydomonas reinhardtii TAG, Nile Red fluorescence, 72 h | calls only at 10 µM (by protocol) | hit rate 0.84% among 44,000; call rule not given here;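 note: hits raise Nile Red signal meaning more stored TAG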
Calls only; 0 = inactive; + = active, no number.

SMILES	Algae TAG accum
CN1CCN(c2ccc(C(=O)c3ccc(Cl)cc3)cc2[N+](=O)[O-])CC1	0
NC(=O)c1cc(NC(=O)c2cccnc2)cc(C(N)=O)c1	0
CCC1CCCCN1C(=O)c1cccc([N+](=O)[O-])c1C (configuration not stated)	0
COc1ccc(OCCCN2CCCCC2)cc1	+
Fc1ccc(CSc2ncccn2)c(Cl)c1	0
CC(C)(C)c1csc(NC(=O)c2ccc(N3CCOCC3)c([N+](=O)[O-])c2)n1	+
C1=CCC(CN2CCN(Cc3ccco3)CC2)CC1 (configuration not stated)	0
COc1cc2c(cc1OC)CN(Cc1ccc(F)cc1)CC2	+
COc1cc(NC(=O)c2ccoc2C)c(OC)cc1Cl	0
NC(=O)c1ccc(-n2nnnc2SCc2ccccn2)cc1	0
Cc1cc(NC(=O)c2ccc(Cl)c(Cl)c2)cc(C)c1OCC(=O)N1CCOCC1	0
O=[N+]([O-])c1ccccc1CN1CCN(CC2CC3C=CC2C3)CC1 (configuration not stated)	+
CCN(CC)c1cc(C)nc(N)n1	+
O=C(c1ccccc1)N1CCN(Cc2ccncc2)CC1	0
NC(=O)C1CCN(C(=O)c2ccc(CN3CCc4ccccc4C3)cc2)CC1	0
Cc1ccc(CN2CCC(C(=O)NCc3ccccc3Cl)CC2)cc1	+
Cc1ccc(C(=O)Nc2sc3c(c2C(N)=O)CCC(C)C3)o1 (configuration not stated)	0
CC(=O)N1C(=O)C(=O)c2cc(I)ccc21	0
Cc1cc(Br)ccc1OCCCN1CCN(C)CC1	+
CS(=O)(=O)N1CCN(C2C3CC4CC(C3)CC2C4)CC1 (configuration not stated)	+
O=C(Nc1ccc(F)cc1)c1ccc2c(c1)OCCO2	0
O=[N+]([O-])c1ccccc1CN1CCCC1	0
O=C(O)CC(=O)NC12CC3CC(CC(C3)C1)C2	0
Cc1ccc(NC(=O)Cn2nnnc2-c2nonc2N)c(C)c1	0
Cc1ccc(C(=O)Nc2ccc(-c3nc4ccccc4o3)c(O)c2)cc1[N+](=O)[O-]	0
SMILES	Algae TAG accum
COc1cccc(NC(=O)COc2c(C)cc(C)cc2Cl)c1	0
O=C(c1ccc(F)cc1)N1CCN(CC2CC3C=CC2C3)CC1 (configuration not stated)	0
Cc1ccc(C(=O)c2ccc(N3CCCC3)c([N+](=O)[O-])c2)cc1	0
CC(C)c1ccc(OCCOCCN2CCN(C)CC2)cc1	0
O=[N+]([O-])c1ccc2nc(-c3ccco3)c(-c3ccco3)nc2c1	0
O=C(c1ccccc1)N1CCN(C(=O)c2ccc(Cl)cc2Cl)CC1	0
Cc1cc(C)c(OCCCN2CCCC2)c(C)c1	0
CCN1CCN(C2CCC(C(C)(C)C)CC2)CC1 (configuration not stated)	+
C=CCc1cc(C)ccc1OCCN1CCN(C)CC1	0
Cc1cccc(C(=O)Nc2sc(C)c(C)c2C(=O)O)c1	0
COc1cc(OC)c(OC)cc1CN1CCN(c2cc(C)ccc2C)CC1	0
COc1ccc(NC(=O)N2CCN(CCNC(=O)C(=O)Nc3ccc(Cl)cc3)CC2)cc1	0
COc1ccc(CN2CCCCCC2)cc1OC	0
CN1CCN(CCCOc2ccc(C(=O)c3ccccc3)cc2)CC1	0
c1ccc(N2CCN(CC3CCCCC3)CC2)cc1	+
Cc1ccc2nc(NC(=O)NC3CCCCC3)sc2c1	0
O=C(CSc1ccccc1)N1CCCCCC1	0
C1=CC2CC1CC2CN1CCN(Cc2ccncc2)CC1 (configuration not stated)	0
COc1cc2c(cc1OC)CN(Cc1cccc(F)c1)CC2	0
COCCC(=O)NC12CC3CC(CC(C3)C1)C2	0
CS(=O)(=O)N(CC(=O)NC1CCCCCC1)c1cccc([N+](=O)[O-])c1	0
CCCC(C)C(=O)Nc1ccc(C(C)=O)cc1 (configuration not stated)	0
C1=CC2CC1CC2CN1CCN(Cc2ccco2)CC1 (configuration not stated)	+
CCOc1ccc(OCC)c(C(=O)O)c1	0
Cc1ccsc1/C=C(\C#N)c1nc(-c2ccc([N+](=O)[O-])cc2)cs1	+
SMILES	Algae TAG accum
CCN1CCN(C2CCCC(C)C2)CC1 (configuration not stated)	0
C=CCc1cccc(OC)c1OCc1ccc(C(=O)O)cc1	0
CCC(C)c1ccc(OCCN2CCCC2)cc1 (configuration not stated)	+
CC(C)Oc1ccc(C(Nc2ccccn2)c2ccc3cccnc3c2O)cc1 (configuration not stated)	0
C/C=C(\C)CN1CCN(Cc2ccccc2)CC1	0
Cc1cc(Cl)c(OCCOCCN2CCNCC2)c(Cl)c1	0
CC1CN(C(=O)c2c(Cl)cccc2Cl)CC(C)O1 (configuration not stated)	0
Cc1cc(=O)[nH]c(N2CCOCC2)n1	0
COc1cc(C2C(=C(O)c3ccccc3)C(=O)C(=O)N2CCC(=O)O)ccc1O (configuration not stated)	0
Cc1cc(OCCCN2CCN(C)CC2)ccc1C(C)C	0
COCCN1C(=O)C(=O)C(=C(O)c2ccc(OC)c(C)c2)C1c1ccncc1 (configuration not stated)	0
O=C(C1CCN(CC2CCCCC2)CC1)N1CCN(c2ccccc2)CC1	0
N#CC1=C(N)Oc2c(c(=O)[nH]c3ccccc23)C1c1ccc(F)c(F)c1 (configuration not stated)	0
Cn1c(=O)[nH]c(=O)c2c1nc(NN)n2Cc1ccccc1	0
COc1cccc(N2CCN(CC3CC4C=CC3C4)CC2)c1 (configuration not stated)	+
COc1cccc(C(=O)Nc2ccc3oc(-c4ccncc4)nc3c2)c1	+
O=C(Nc1cccc(-c2nnc(-c3ccco3)o2)c1)C1CCCCC1	0
CC1CCc2c(sc(NC(=O)c3ccccc3[N+](=O)[O-])c2C(N)=O)C1 (configuration not stated)	0
CC1(C)Oc2ccc(NC(=O)c3ccc(C(=O)c4ccccc4)cc3)cc2O1	+
O=C1C=C(c2ccccc2)CC(c2cccs2)C1n1nnc([N+](=O)[O-])n1 (configuration not stated)	0
CC(=O)c1ccc2c(c1)c1cc(C(C)=O)ccc1n2C	0
c1ccc(OCCCN2CCCCC2)cc1	0
COc1ccc(N2CCN(C(=O)c3ccc(CN4CCc5ccccc5C4)cc3)CC2)cc1	0
O=C(c1ccco1)N1CCN(C2CCN(Cc3ccccc3)CC2)CC1	0
O=C(NCCc1ccccc1)C1CCN(Cc2ccccc2Cl)CC1	0
CC(=O)n1c2ccccc2c2[nH]c3c(c21)CCCC3	0
CCS(=O)(=O)N1CCN(CC2CC3C=CC2C3)CC1 (configuration not stated)	0
CCN(CC)S(=O)(=O)c1ccc(C(=O)Nc2nc(-c3ccc([N+](=O)[O-])cc3)cs2)cc1	0
O=[N+]([O-])c1ccccc1CN1CCN(CC2CC=CCC2)CC1 (configuration not stated)	0
NC(=O)C1CCN(C(=O)CN(c2cccc([N+](=O)[O-])c2)S(=O)(=O)c2ccccc2)CC1	0
